Test results: PubChem BioAssay (NCATS)
Records with an inconclusive call do not appear. Unmarked numbers belong to inactive results. Active and inactive are the calls of the source. Calls follow the shape of the dose curve; as a rule, active = well fitted cell-killing curve with a large enough effect; inconclusive = small, poorly fitted or top-dose-only effect; inactive = no such curve, though single readings can be large or run the other way.

assay: Quantitative High-Throughput drug screen in 47 multiple myeloma cell lines against the NCATS MIPE library collection: NCIH929_DSMZ cell viability assay (AID 1918978); conditions: NCI-H929 myeloma viability, CellTiter-Glo ATP, 48 h; series mostly up to 45.8 µM; viability, % of control: at the top concentration; also: nearly all actives have a fitted effect of over 35% in size
From the text: PI: Beverly A. Mock Ph.D.
Laboratory of Cancer Biology and Genetics,
Center for Cancer Research, National Cancer Institute,
National Institute of Health, Bethesda, Maryland
Drug resistance and disease progression are common in multiple myeloma (MM) patients, underscoring the need for new therapeutic combinations. […] We hypothesized that effective combinations would reduce MYC expression and enhance p16 activity. […] These preclinical data identify potentially useful drug combinations for evaluation in drug-resistant MM and reveal potential mechanisms of combined drug sensitivity.
Described herein is the primary MIPE qHTS used to cherrypick compounds. Validated compounds were then further tested for potential synergistic activiy.
[1] Peat TJ, Gaikwad SM, Dubois W, Gyabaah-Kessie N, Zhang S, Gorjifard S, Phyo Z, Andres M, Hughitt VK, Simpson RM, Miller MA, Girvin AT, Taylor A, Williams D, D'Antonio N, Zhang Y, Rajagopalan A, Flietner E, Wilson K, Zhang X, Shinn P, Klumpp-Thomas C, McKnight C, Itkin Z, Chen L, Kazandijian D, Zhang J, Michalowski AM, Simmons JK, Keats J, Thomas CJ, Mock BA. Drug combinations identified by high-throughput screening promote cell cycle transition and upregulate Smad pathways in myeloma. Cancer Lett. 2023 Aug 1;568:216284. doi: 10.1016/j.canlet.2023.216284. Epub 2023 Jun 24. PMID: 37356470; PMCID: PMC10408729.
SEQUENCE No. (e.g., 1, 2, 3, etc.); […] (e.g., Cells, Incubation, Reagent, etc.); VALUE and DESCRIPTION.
1; Cells; 5 uL; white, solid bottom 1536-well Greiner assay plate.
2; Compounds; 23 nL; Kalypsis pin tool (Wako USA) equipped with a 1536-well pin head to transfer to the assay plates.
3; Incubation; 48 hours; 37C incubation.
4; Reagent;5uL; CellTiter Glo (Promega).
5; Detector; 425V; Luminescence; Viewlux PerkinElmer.
NOTES (numbers refer to Sequence numbers above)
1. The cell-based screening methods employed in this study were like those previously published. Briefly, the corresponding myeloma cell lines were screened in 1,536-well plates with 500 cells, 5-uL per well for inhibition of cell viability (assessed by measuring ATP levels with CellTiterGlo).
2. NCATS MIPE 4.0 library of approved and investigational drugs were added using the Kalypsis pin tool. Wells treated with DMSO only for 100% viability and media only for 0% viability were used as controls.
3. The assay plates were covered and incubated for 48 hours in a 37C, 5% CO2 incubator with controlled humidity.
4. After 48 hours, CellTilter-GloTM luminescent substrate mix (Promega) reagent was added to the assay plate and plates we incubated for 5 min at room temperature.
5. Signal was measured as median relative luminescence units on a ViewLux (PerkinElmer) multiplate reader.
[1] Heske CM, Davis MI, Baumgart JT, Wilson K, Gormally MV, Chen L, Zhang X, Ceribelli M, Duveau DY, Guha R, Ferrer M, Arnaldez FI, Ji J, Tran HL, Zhang Y, Mendoza A, Helman LJ, Thomas CJ. Matrix Screen Identifies Synergistic Combination of PARP Inhibitors and Nicotinamide Phosphoribosyltransferase (NAMPT) Inhibitors in Ewing Sarcoma. Clin Cancer Res. 2017 Dec 1;23(23):7301-7311. doi: 10.1158/1078-0432.CCR-17-1121. Epub 2017 Sep 12. PMID: 28899971; PMCID: PMC6636827.
Potency is read from the fitted curve at half-maximal effect.

| SMILES | Potency | viability, % of control [%] |
| --- | --- | --- |
| CC(C)=CCCC(C)=CCCC(C)=CCSc1ccccc1C(=O)O | 526 nM (active) | – |
| C=CC(=O)Nc1cc2c(Nc3ccc(F)c(Cl)c3)ncnc2cc1C#CC(C)(C)N1CCN(C)CC1 | 833 nM (active) | – |
| C1Cc2[nH]nc(-c3nn[nH]n3)c2C1 | – | 102 |
| Cc1nc2cnc3ccc(C#Cc4cccnc4)cc3c2n1-c1ccc(C(C)(C)C#N)cc1 | 26.4 nM (active) | – |
| O=C(NC1CCNCC1)c1[nH]ncc1NC(=O)c1c(Cl)cccc1Cl | 418 nM (active) | – |
| c1nc2nc(Nc3ccc(N4CCOCC4)cc3)nc(NC3CCCCC3)c2[nH]1 | 3720 nM (active) | – |
| CC=C1NC(=O)[C@H]2CSSCCC=C[C@H](CC(=O)N[C@H](C(C)C)C(=O)N2)OC(=O)[C@H](C(C)C)NC1=O | 52.6 nM (active) | – |
| CNC(=O)c1cc(Oc2ccc(NC(=O)Nc3cc(C(C)(C)C)nn3-c3ccc4ncccc4c3)c(F)c2)ccn1 | 4690 nM (active) | – |
| CCc1c2c(nc3ccc(O)cc13)-c1cc3c(c(=O)n1C2)COC(=O)[C@]3(O)CC | 46.9 nM (active) | – |
| N#CCNC(=O)c1ccc(-c2ccnc(Nc3ccc(N4CCOCC4)cc3)n2)cc1 | 9350 nM (active) | – |
| COc1cc(C(=O)N2CCC(N3CCN(C)CC3)CC2)ccc1Nc1ncc2c(n1)N(C)c1ccccc1C(=O)N2C | 4180 nM (active) | – |
| O=C(C=Cc1cccnc1)NCCCCC1CCN(C(=O)c2ccccc2)CC1 | 13.2 nM (active) | – |
| CN(C)CCCN=c1c2ccccc2n(C)c2[nH]c(=O)n(C)c(=O)c12 | 11800 nM (active) | – |
| CC[C@@]1(O)C(=O)OCc2c1cc1n(c2=O)Cc2cc3cc(O)ccc3nc2-1 | 296 nM (active) | – |
| Cc1cn2c(-c3cn[nH]c3)cnc2c(Nc2ccc(C(=O)N3CCNCC3)cc2F)n1 | 8330 nM (active) | – |
| O=C(C=Cc1c(C(=O)O)[nH]c2cc(Cl)cc(Cl)c12)Nc1ccccc1 | – | 110 |
| COc1cccc2c(NCc3ccccc3)nc(-n3c(N)nc4ccccc43)nc12 | 3320 nM (active) | – |
| CC[C@H](CO)Nc1nc(NCc2ccccc2)c2ncn(C(C)C)c2n1 | 10500 nM (active) | – |
| COCCn1c2c([n+](Cc3cnccn3)c1C)C(=O)c1ccccc1C2=O | 33.2 nM (active) | – |
| CN[C@H]1CCc2cc(OC)c(OC)c(OC)c2-c2ccc(OC)c(=O)cc21 | 23.5 nM (active) | – |

| SMILES | Potency | viability, % of control [%] |
| --- | --- | --- |
| CC(C)c1ccc(Cn2ccc3c4c(N)nc(NC5CC5)nc4ccc32)cc1 | 13200 nM (active) | – |
| COc1cc2c(Oc3ccc(NC(=O)C4(C(=O)Nc5ccc(F)cc5)CC4)cc3F)ccnc2cc1OCCCN1CCOCC1 | 2960 nM (active) | – |
| CCCNC(=O)Nc1ccc(Oc2ncnc3cc(OC)c(OC)cc23)cc1Cl | – | 99.1 |
| CC(O)C1C(=O)N2C(C(=O)O)=C(SC3CNC(C(=O)N(C)C)C3)C(C)C12 (stereo not given) | – | 98.9 |
| CC[C@@H]1C(=O)N(C)c2cnc(Nc3ccc(C(=O)NC4CCC(N5CCN(CC6CC6)CC5)CC4)cc3OC)nc2N1C(C)C (stereo not given in full) | 1320 nM (active) | – |
| Cc1ccc(C(=O)Nc2ccc(CN3CCN(C)CC3)c(C(F)(F)F)c2)cc1C#Cc1cnc2cccnn12 | 935 nM (active) | – |
| CN1CCN(c2ccc3nc(-c4c(N)c5c(F)cccc5[nH]c4=O)[nH]c3c2)CC1 | 2350 nM (active) | – |
| CN1CC[C@@H](c2c(O)cc(O)c3c(=O)cc(-c4ccccc4Cl)oc23)[C@@H](O)C1 | 74.3 nM (active) | – |
| Cc1ccc(C(N)=O)cc1Nc1nccc(-c2cn(C(C)C)c3cnccc23)n1 | 2960 nM (active) | – |
| Cc1cc(Nc2cc(NC(=O)c3c(Cl)cccc3Cl)ccn2)nc(N)n1 | 9350 nM (active) | – |
| O=C(C=Cc1cccc(S(=O)(=O)Nc2ccccc2)c1)NO | 3030 nM (active) | – |
| C[C@H]1C[C@@H]2[C@@H]([C@@H](O)C[C@@]3(C)[C@H]2CC[C@]3(O)C(=O)CO)[C@@]2(C)C=CC(=O)C=C12 | – | 80.8 |
| CC(C)(C)c1cc(NC(=O)Nc2ccc(-c3cn4c(n3)sc3cc(OCCN5CCOCC5)ccc34)cc2)no1 | – | 77.1 |
| Nc1ccn([C@@H]2O[C@H](CO)[C@H](O)C2(F)F)c(=O)n1 | 264 nM (active) | – |
| Clc1ccc2ncc(-c3cccc(NC4CNC4)n3)n2c1 | 20900 nM (active) | – |
| COc1cc(Nc2ncc(F)c(Nc3ccc4c(n3)N(COP(=O)(O)O)C(=O)C(C)(C)O4)n2)cc(OC)c1OC | 3720 nM (active) | – |
| COc1ccc2c(OCc3nnc4ccc(-c5ccccc5)nn34)ccnc2c1 | – | 116 |
| CC1=C(CO)C(=O)O[C@@H]([C@@H](C)[C@H]2CC[C@H]3[C@@H]4C[C@H]5O[C@]56[C@@H](O)C=CC(=O)[C@]6(C)[C@@H]4CC[C@]23C)C1 | 166 nM (active) | – |
| O=C(NCCCNc1nc(Nc2cccc(NC(=O)N3CCCC3)c2)ncc1I)c1cccs1 | 5900 nM (active) | – |
| CCOC(=O)C1=C(C)NC2=C(C(=O)CC(C)(C)C2)C1c1ccc(-c2ccccc2)cc1 (stereo not given) | 20900 nM (active) | – |
